Rows were chosen to be rich in hits. Some 3.6% of all compounds tested hit in one or more screens of this group.
MmCpn inh: M. maripaludis TRiC chaperonin inhibition; purified Mm-Cpn ATPase, ADP Transcreener TR-FRET; Potency, µM (series often up to 76.9 µM), for the others: at the highest dose activity, negative = inhibition, usual class: inhibitors; hit rate 0.031% among 330,000; AID 504842; also: % is scaled to controls: 0 for no effect and ±100 for the full control effect; nearly all actives have a fitted effect of over 80% in size
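Eu-cryptate anti-ADP/ADP-d2 competition gives a ratio inversely related to ADP. Enzyme at 25 nM was pre-exposed to compound for 10 min, then given 10 uM ATP for 30 min, 37°C throughout.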
Abeta yeast res: restores growth of yeast expressing A-beta42 peptide; yeast expressing A-beta42, growth rescue, OD600, 48 h; response scale: 0% DMSO, 100% iron-clioquinol control; Potency, µM (doses to about 46.1 µM), hits mostly activators; hit rate 0.063% among 410,000; AID 1347071; also: nearly all actives have a fitted effect of over 55% in size
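Yeast growth medium received pinned compounds, then yeast cells expressing toxic A-beta were added; plates incubated at 30 C for 48 hr. Growth read as absorbance at 600 nm, normalized to DMSO and equimolar FeCl3 plus clioquinol controls.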
aSyn rescue: alpha-synuclein toxicity inhibition in yeast. Potency, µM (series often up to 46.1 µM), for inactives: at the highest dose growth rescue (activation), actives largely listed as activators. hit rate 0.14% among 370,000. Yeast expressing alpha-synuclein, growth rescue, BacTiter-Glo, 24 h; also: % of control where 0% means no effect; nearly all actives have a fitted effect of over 65% in size
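Screening used galactose-induced yeast with toxic alpha-synuclein levels, exposed to compound for 24 hr at 30 deg C. Cell growth, read with BacTiter-Glo luminescence, gave the measured signal.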
ClpP mod: qHTS Assay for Activators of ClpP; Potency, µM (top dose mostly 57.5 µM), for inactives: top-dose activity change, negative = active; hit rate 1.9% among 340,000; AID 651965, 2013; ATP-dependent Clp protease proteolytic subunit (Bacillus subtilis (strain 168)), P80244; purified B. subtilis ClpP, FRET peptide cleavage, 20 min; active = well fitted falling curve with a large enough effect; inconclusive = small, poorly fitted or top-dose-only effect; inactive = no such curve, though single readings can be large or run the other way; also: the source files actives as falling curves though it sought activators and does not explain the sign; nearly all actives have a fitted effect of over 65% in size
Target sequence (P80244 whole entry, looked up): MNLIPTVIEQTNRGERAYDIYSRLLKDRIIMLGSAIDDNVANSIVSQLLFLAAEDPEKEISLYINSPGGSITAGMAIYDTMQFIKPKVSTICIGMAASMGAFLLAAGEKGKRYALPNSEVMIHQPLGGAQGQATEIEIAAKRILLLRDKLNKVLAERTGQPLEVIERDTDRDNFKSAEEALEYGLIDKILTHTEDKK
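Purified B. subtilis ClpP, 10 microg/mL final in Tris/HCl pH8 with KCl, BSA, glycerol and Tween-20, cleaved an Abz/nitrotyrosine-quenched decapeptide. Fluorescence (ex 320, em 430) was read at 0 and 20 min at room temperature. Delta was normalized to 5.8 microM ADEP and DMSO/no-enzyme controls.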
TDP43 rescue: TDP-43 toxicity inhibition in yeast | TDP-43 expressing yeast growth rescue, BacTiter-Glo, 24 h | AID 652104 | hit rate 1.8% among 410,000 | Potency, µM (highest dose often 46.1 µM), inactives show at the highest dose growth rescue (activation), hits mostly activators; also: % of control where 0% means no effect; nearly all actives have a fitted effect of over 50% in size
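In this qHTS, compounds that restore growth of yeast expressing TDP-43 appear as activators. Cells (OD600=0.02, galactose medium, raffinose-pregrown) are incubated with compound 24 hr at 30 deg C and growth is quantified by BacTiter-Glo.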
FUS suppressor: suppressors of FUS proteinopathy in yeast | S. cerevisiae FUS-expressing, growth rescue, OD600, 24 h | AID 1347120 | hit rate 0.24% among 390,000 | Potency, µM (top dose mostly 76.6 µM), actives largely listed as activators;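 also: plate controls were DMSO vehicle for no effect and reference control for full effect; nearly all actives have a fitted effect of over 55% in size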
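Steps: raffinose overnight preculture; dilution to OD 0.005 in 2% galactose minimal medium; compound addition (concentration series); 24hr at 30C, 99% humidity; absorbance read at 600 nm.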
Starred values were filed as active, the others as inactive; i = inactive; ? = inconclusive; · = no result shown; [ ] = dose if it differs, or a comment. Unless noted, calls follow the shape of the dose curve; as a rule, active = well fitted curve in the direction sought with a large enough effect; inconclusive = small, poorly fitted or top-dose-only effect, or another doubt; inactive = no such curve, though single readings can be large; an effect the other way counts as inactive or inconclusive. Potency is read from the fitted curve at half-maximal effect.

SMILES	MmCpn inh	Abeta yeast res	aSyn rescue	ClpP mod	TDP43 rescue	FUS suppressor
COc1ccc(NC(=O)/C(Cl)=C(/Cl)S(=O)(=O)Cc2ccccc2)cn1	-9%	i	-36%	9%	3.2µM*	i
CCOc1ccccc1NC(=O)c1nn(C)c2c1CSc1ccccc1-2	·	i	·	-4%	?	i
Clc1ccc2nc(-c3ccc(Br)s3)cn2c1	?	i	-12%	20µM*	-12%	i
C=CCc1c(C)nc2c(OC)cccc2c1Cl	-4%	i	26%	-1%	15%	i
Cc1ccc(O)c(NC(=O)CCS(=O)(=O)c2nc(-c3cccs3)cc(C(F)(F)F)n2)c1	·	i	·	-19%	11µM*	i
O=C(NCC1CCN(C(=O)c2c(F)c(F)c(F)c(F)c2F)CC1)c1c(F)c(F)c(F)c(F)c1F	2%	i	13%	-2%	13µM*	·
O=C(C[N+]1(CCO)CCOCC1)c1ccc2ccccc2c1	·	·	1%	-1%	·	·
COc1ccccc1N1CCN(C(=O)c2oc3ccc(F)cc3c2C)CC1	1%	?	15%	-7%	?	i
O=C(c1ccoc1)N1CCN(c2cc(-c3ccco3)nc3cc(-c4ccccc4)nn23)CC1	·	i	-10%	4%	20µM*	?
CCC(C(=O)N1CCN(c2ccc(OC)cc2)CC1)n1nc(C)n2c(cc3occc32)c1=O (centres undefined)	·	i	·	-11%	24%	?
COc1cc(C(O)c2nc(-c3cc4ccccc4o3)cs2)ccc1F (centres undefined)	·	?	-17%	-7%	17%	i
CC(NC(=O)c1ccccc1O)c1ccccc1 (centres undefined)	3%	i	-26%	16µM*	?	i
CC(=O)OCc1cnc(C)c2oc(=O)c(C(=O)Nc3ccc(F)cc3C)cc12	·	i	2%	2%	10%	i
CCCCCCCCN1C(=O)[C@@H](CC(=O)N2CCN(C(=O)C3CC3)CC2)C[C@@]2(C(=O)OC)C1=C[C@H](COCc1ccccc1)O[C@@H]2C	·	·	·	·	·	28µM*
Cc1ccc2nc(SCC(=O)N3CCCC3)nc(=O)n2c1	-1%	i	-3%	25µM*	11%	i
Cc1ccc(NC(=O)c2cnc(SCC(=O)N3CCCc4ccccc43)n(C)c2=O)cc1C	·	i	·	?	25%	i
COc1ccc2c(c1)N=C(c1[nH]c3ccccc3c1CCN1C(=O)c3ccccc3C1=O)[C@]2(O)CCN1C(=O)c2ccccc2C1=O	·	·	·	·	·	18µM*
Cc1ccc(NC(=O)CSc2nc(=O)cc(N)n2-c2ccccc2)cc1	2%	i	3%	-1%	6%	?
CCOc1ccccc1N(CC(=O)NC(C)(C)C)C(=O)c1ccc(CN2CCOCC2)o1	1%	i	0%	0%	-10%	i
COc1ccc(CNC(=O)C(=O)NCC(c2cccnc2)N2CCN(c3ccccc3)CC2)cc1 (centres undefined)	·	i	·	-1%	24%	i
CCN(CC)S(=O)(=O)c1nnc(NC(=O)COc2cccc(C)c2)s1	·	i	·	-2%	7%	i
O=C(O)CCCNC(=O)c1cncc(Br)c1	-1%	i	0%	28µM*	15%	i
COc1ccc(Cn2c(=O)[nH]c3cc(C(=O)NCCCN4CCCC4)ccc3c2=O)cc1	0%	i	1%	-16%	15%	i
Cc1ccc(-c2[nH]ncc2CNCc2ccccc2)cc1	·	·	-6%	1%	·	·
CN(CC(=O)NCCCN1CCOCC1)S(=O)(=O)c1ccc(Cl)cc1	0%	i	4%	20µM*	21%	·
SMILES	MmCpn inh	Abeta yeast res	aSyn rescue	ClpP mod	TDP43 rescue	FUS suppressor
CCc1c(C)[nH]c2nc3ccccc3n2c1=O	0%	i	-22%	28µM*	0%	i
CCCn1c(=N)c(C(=O)NCc2cccnc2)cc2c(=O)n3ccccc3nc21	·	i	·	4%	16%	i
CC1(C)Cc2c(C#N)c(N3CCCC3)nc(-c3ccco3)c2CO1	-5%	·	·	·	·	·
CCC1CN(C(=O)N2CCC(C(=O)NCCC3=CCCCC3)CC2)c2cc(C)ccc2O1 (centres undefined)	·	i	·	0%	?	i
CCCOc1ccc(-c2nc(N3CCC(C)CC3)c3ccccc3n2)cc1	·	i	·	20µM*	?	i
CC(=O)c1sc(Nc2cccc(C)c2)nc1C	-10%	i	0%	·	7.1µM*	i
COc1cc(CSc2ncc(CO)n2Cc2ccc(C)cc2)cc(OC)c1	·	i	·	4%	1%	i
Cn1cccc1C(=O)OCC(=O)Nc1cc(C(C)(C)C)nn1-c1ccccc1	0%	i	7%	2%	35µM*	i
Cc1ccc2c(Sc3ccccc3)c(C(=O)NCc3ccccc3F)[nH]c2c1	·	i	·	-9%	10%	i
CC(C)N1CC2(CC(c3ccccc3F)=NO2)CN1C(=O)c1ccco1 (centres undefined)	·	i	2%	-1%	19%	i
COc1ccc(NC(=O)c2cc(-c3cc(F)ccc3OC(C)C)n[nH]2)cc1OC	·	i	2%	1%	35µM*	i
CN(CC(=O)Nc1cccc(S(=O)(=O)N2CCCC2)c1)Cc1ccccc1	1%	i	-7%	25µM*	24%	i
O=C(COC(=O)c1ccc([N+](=O)[O-])o1)Nc1ccc(N2CCOCC2)cc1	-3%	i	-21%	-2%	?	i
Cc1ccc2c(c1)C(=O)CC(c1ccc3c(c1)OCCO3)O2 (centres undefined)	0%	i	-14%	-1%	11µM*	i
CC(C)(C)OC(=O)N1CCN(/[N+]([O-])=N/Oc2ccc([N+](=O)[O-])cc2[N+](=O)[O-])CC1	·	·	-59%	·	·	·
O=C(CN1CCN(c2ccc(O)cc2)CC1)Nc1cc([N+](=O)[O-])ccc1Cl	0%	i	6%	16µM*	21%	i
O=S(=O)(Cc1ccccc1)N1CCN(c2nc(-c3cccs3)nc3ccccc23)CC1	·	·	-3%	4%	·	·
COc1ccc(-c2nc3c4ccccc4ccn3c2Cc2cccc(Cl)c2)cc1OC	·	i	17%	5%	14µM*	i
CCCN(CC(=O)Nc1ccc(Cl)cc1Cl)C(=O)/C=C/c1cc(OC)ccc1OC	-1%	i	1%	16µM*	-24%	·
Cc1ccc(NC(=O)Nc2nnc(SCC(=O)N3CCC(C)CC3)s2)cc1	·	i	·	0%	11%	i
S=C1NCCc2ccc(Cl)cc2C1c1ccccc1 (centres undefined)	1%	i	?	0%	14µM*	i
